According to PubChem BioAssay AID1851 (National Center for Advancing Translational Sciences (NCATS), 2009):
The campaign covered roughly 16,000 compounds. About 4,000 (25%) were called active. Not shown: some 26% with an inconclusive outcome. Calls follow the shape of the dose curve; as a rule, active = well fitted curve in the direction sought with a large enough effect; inconclusive = small, poorly fitted or top-dose-only effect, or effect the other way; inactive = no such curve, though single readings can be large or run the other way. The list is a sample of the results. The source holds several records for some structures; these can differ, active in one and inactive in another.

These compounds were tested against Cytochrome P450 2C9 (Homo sapiens) (UniProt P11712) (assay: Cytochrome panel assay with activity outcomes). Settings: recombinant CYP, pro-luciferin dealkylation, luminescence, p450-cyp2c9; series mostly up to 57.1 µM; activity, negative = inhibition: at the top concentration.
Sequence of Cytochrome P450 2C9 (Homo sapiens) (P11712 whole entry, looked up): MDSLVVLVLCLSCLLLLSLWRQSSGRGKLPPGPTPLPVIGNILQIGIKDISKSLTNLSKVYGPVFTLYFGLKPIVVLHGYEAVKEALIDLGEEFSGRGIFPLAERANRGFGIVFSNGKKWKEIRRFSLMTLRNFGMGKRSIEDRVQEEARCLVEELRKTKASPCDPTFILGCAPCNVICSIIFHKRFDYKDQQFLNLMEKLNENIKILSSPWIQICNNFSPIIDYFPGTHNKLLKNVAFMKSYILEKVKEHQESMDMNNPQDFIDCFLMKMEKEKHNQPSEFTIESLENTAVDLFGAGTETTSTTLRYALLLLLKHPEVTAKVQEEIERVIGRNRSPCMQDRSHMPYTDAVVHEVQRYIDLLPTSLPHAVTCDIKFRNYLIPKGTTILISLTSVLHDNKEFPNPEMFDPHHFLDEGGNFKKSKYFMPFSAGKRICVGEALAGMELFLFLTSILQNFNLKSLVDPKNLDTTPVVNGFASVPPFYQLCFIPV
% is scaled to controls: 0 for no effect and ±100 for the full control effect.

| SMILES | activity, negative = inhibition | AC50 |
| --- | --- | --- |
| O=C(NN=C1C2CC3CC(C2)CC1C3)c1ccncc1 | -27.1% (inactive) |  |
| CON(c1nc(N(C)C)nc(N(C)C)n1)S(=O)(=O)c1ccccc1Cl |  | 11.2 µM (active) |
| CS(=O)(=O)c1ccc(-c2cc(Br)sc2-c2ccc(F)cc2)cc1 |  | 0.794 µM (active) |
| O=C1C2=CC[C@@H]3C(=O)N(c4ccc(F)cc4F)C(=O)[C@H]3[C@H]2[C@H](O)[C@H]2O[C@H]12 | 4.69% [at 11.4 µM] (inactive) |  |
| COCCCNC(=O)c1ccc2c(=O)n(CC3CCCO3)c(=S)[nH]c2c1 (stereo unspecified) | -11.2% (inactive) |  |
| CCCNC(=O)CSc1nc(-c2cccs2)cc(C(F)(F)F)n1 |  | 2.82 µM (active) |
| Cc1noc(C)c1C(=O)N1CCC2(CCCN(C(=O)Nc3ccccc3)C2)CC1 |  | inactive |
| CCS(=O)(=O)N1CCC(C(=O)NCCCN2CCCC2)CC1 | 14.5% (inactive) |  |
| CC1=C(\C=C/C(C)=C/C=C\C(C)=C\C(=O)O)C(C)(C)CCC1 |  | 10 µM (active) and inactive |
| O=C(CC(=O)N/N=C\c1c(Cl)cccc1Cl)NCc1ccccc1 | -20.1% (inactive) |  |
| CC1Cc2ccccc2N1C(=O)CSCC(=O)O (stereo unspecified) | -1.23% (inactive) |  |
| CN(C)C(=O)c1ccc(-c2nc(Nc3ccncc3)c3ccccc3n2)cc1 | -8.55% [at 2.29 µM] (inactive) |  |
| O=C(c1cnccn1)N1CCC2(CCCN(c3ncccn3)C2)CC1 | -7.23% (inactive) |  |
| CCOc1ccc(C(=O)CN2CCN(S(=O)(=O)c3ccc(F)cc3)CC2)cc1 | -47.6% (inactive) |  |
| CC(C)CNc1nc(N)[nH]c(=O)c1NC=O | -6.56% [at 11.4 µM] (inactive) |  |
| O=C(NC(=S)N(CCCCO)C1CCCCC1)c1sc2ccccc2c1Cl |  | 7.94 µM (active) |
| CCOC(=O)c1c(NC(=O)Nc2ccccc2)sc(C)c1C |  | 3.55 µM (active) |
| Cc1ccc(-n2ccnc2SCC(=O)N(CC(C)C)C2CCS(=O)(=O)C2)c(C)c1 (stereo unspecified) |  | 14.1 µM (active) |
| CCOC(=O)C[C@@H](C(=O)OCC)[C@@H]1CCCCC1=O | 19.8% [at 11.4 µM] (inactive) |  |
| CCN(CC)CCOC(=O)[C@@H](c1ccccc1)C1CCCCC1 |  | inactive |
| O=C(O)c1cc2c(o1)CCC/C2=N\O | -26.6% (inactive) |  |
| Cc1cn([C@H]2C[C@H](O)[C@@H](COC(N)=O)O2)c(=O)[nH]c1=O | 18.3% [at 11.4 µM] (inactive) |  |
| COc1ccc(Oc2ncc3nc(-c4cccs4)c(=O)n(-c4ccccc4)c3n2)cc1 | -29.6% (inactive) |  |

| SMILES | activity, negative = inhibition | AC50 |
| --- | --- | --- |
| C[N+](C)(C)c1ccc([C@H](N)C(=O)O)cc1 | -14.1% [at 11.4 µM] (inactive) |  |
| COc1cccc(-c2nnc3n2N=C(C(C)(C)C)CS3)c1 |  | 17.8 µM (active) |
| O=C1CSC2(CCN(CCCN3c4ccccc4Sc4ccc(Cl)cc43)CC2)N1 | 4.61% [at 11.4 µM] (inactive) |  |
| O=C1Nc2ccc(F)cc2C12Nc1ccccc1-c1nnc(SCc3ccccc3F)nc1O2 (stereo unspecified) |  | 2 µM (active) |
| O=S(=O)(Cc1cc(Oc2ccccc2)nc(-c2ccccc2)n1)c1ccccc1 |  | 0.891 µM (active) |
| CCC(=O)Nc1ccccc1C(=O)OCC(=O)c1cccc2ccccc12 |  | 2.24 µM (active) |
| C=CCNc1oc(/C=C/c2ccccc2)nc1C#N |  | 4.47 µM (active) |
| Cc1cc(NC(=O)c2ccc(S(=O)(=O)Nc3ccccc3)cc2)no1 |  | 2.24 µM (active) |
| COc1c(/C=N/Nc2nc(N3CCCCC3)nc(N3CCCCC3)n2)cccc1[N+](=O)[O-] | -38.8% (inactive) |  |
| CO[C@H]1[C@@H](OC(N)=O)[C@H](O)[C@@H](Oc2ccc3c(O)c(NC(=O)c4ccc(O)c(CC=C(C)C)c4)c(=O)oc3c2C)OC1(C)C | -30% [at 25.6 µM] (inactive) |  |
| Cc1ccc(NC(=O)c2ccccc2C(=O)O)cc1C | -16.6% [at 11.4 µM] (inactive) |  |
| Cc1cnc(CNc2nc(-c3ccc(C(=O)N(C)C)cc3)nc3ccccc23)cn1 | 6.85% [at 2.29 µM] (inactive) |  |
| CN(C)c1ncc2nc(CCc3ccccc3)c(=O)n(Cc3cccs3)c2n1 |  | 15.8 µM (active) |
| CC(C)(C)OC(=O)N1CCCC1C(=O)NCCc1ccccc1 (stereo unspecified) | -29.8% (inactive) |  |
| CC(C)NC(=O)N1CC2(CCN(C(=O)c3ccco3)CC2)C1 | 2.28% (inactive) |  |
| CN(C)CC/C=C1\c2ccccc2Sc2ccc(Cl)cc21 | -4.11% [at 25.6 µM] (inactive) |  |
| C[n+]1cc(-c2ccccc2)n2c1CCCCC2 | 18.1% (inactive) |  |
| CO[C@H]1COC(=O)[C@@H](CCSC)NC(=O)C/C=C\[C@@H](C)[C@H](OC)COC(=O)[C@@H](OCc2ccccc2)/C=C\[C@@H]1C | 19.4% [at 11.4 µM] (inactive) |  |
| COc1ccc2[nH]cc(CCNc3nc(-c4ccc(N(C)C)cc4)nc4ccccc34)c2c1 |  | 0.398 µM (active) |
| CCC/C=C(\CCC)C(NS(=O)(=O)CC12CCC(CC1=O)C2(C)C)c1ccc(C(=O)OC)cc1 (stereo unspecified) |  | 15.8 µM (active) |
| Nc1nc(Cl)nc2c1ncn2[C@@H]1O[C@@H](COP(=O)(O)OP(=O)(O)OP(=O)(O)O)[C@@H](O)[C@H]1O | 18.3% (inactive) |  |
| CCOC(=O)c1cc(CC)sc1NC(=O)C(c1ccccc1)c1ccccc1 |  | 6.31 µM (active) |
| COc1ccccc1NC(=O)CCN1C(=O)C2CC=C(Cl)CC2C1=O (stereo unspecified) | 19.4% (inactive) |  |
